Rows were chosen to be rich in hits. Some 8.7% of all compounds tested hit in one or more screens of this group.
PostGolgi ctrl: growth of the yeast control strain, post-Golgi counter-screen. efflux-deficient yeast background strain, growth absorbance A615, 16 h. inhibition, % at 10 µM. 98,000 compounds, 5% hits
Smad3 inh: inhibitors of human Smad3 transcription factor binding | P84022 | TR-FRET Smad3/Dy647-FoxH1 peptide binding, europium anti-His | inhibition, % at 25 µM | 88,000 compounds, 0.29% hits | AID 630;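 active = compounds that reduce the energy-transfer binding signal between the protein and its labelled peptide by more than half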
Target sequence (P84022 whole entry, looked up): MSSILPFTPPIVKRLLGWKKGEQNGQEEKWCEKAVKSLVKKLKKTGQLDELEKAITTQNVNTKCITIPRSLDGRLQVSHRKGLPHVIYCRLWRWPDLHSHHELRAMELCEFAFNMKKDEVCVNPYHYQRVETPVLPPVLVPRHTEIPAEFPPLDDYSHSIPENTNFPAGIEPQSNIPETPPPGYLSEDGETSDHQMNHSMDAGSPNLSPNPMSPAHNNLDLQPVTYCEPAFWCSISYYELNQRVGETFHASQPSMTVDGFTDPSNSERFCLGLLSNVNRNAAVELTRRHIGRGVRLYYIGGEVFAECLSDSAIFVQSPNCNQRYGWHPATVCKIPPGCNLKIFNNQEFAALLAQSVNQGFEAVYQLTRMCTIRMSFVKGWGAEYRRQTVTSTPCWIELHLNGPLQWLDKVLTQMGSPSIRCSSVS
TNAP act DEA: activators of human TNAP at intermediate phosphate acceptor. P05186. purified TNAP, CDP-star luminescence, 100 mM DEA, 30 min; hits give high values; scale: 0 levamisole-inhibited, 1 vehicle-only enzyme. activation factor at 20 µM. 64,000 tested, under 10 active;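 active = activation factor of at least 2 at 20 µM, relative to controls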
PostGolgi yeast: growth inhibition of a yeast mutant, post-Golgi transport screen. inhibition, % at 10 µM. post-Golgi transport phenotypic cell assay. 98,000 compounds, 0.9% hits;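 also: yeast cells grown in 1536-well plates; yeast grown about 18 h at 30C before absorbance read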
DAT uptake mod: modulates human dopamine transporter uptake under cocaine; AID 449768; 110,000 compounds, 1.3% hits; B-score at 10 µM; LLC-PK1 hDAT cells, [14C]-dopamine uptake with cocaine IC80; actives deviate in either direction; Q01959;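 active = Z score or B-score, a plate-position-corrected score, falls beyond the plate's 99.7% confidence bounds, in either direction; inactive = both scores lie inside the 99.7% bounds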
Cav32 inh: human Cav3.2 channel inhibition, primary screen; 100,000 compounds, 4% hits; O95180; AID 449739; Cav3.2-expressing cells, Fluo-4 calcium fluorescence FDSS; hits give low values; B-score at 10 µM;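 active = single-dose well whose peak fluorescence ratio is a statistical outlier from its plate by either plate-standardised score or position-corrected B-score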
Each line names hits and unclear results; the compound was inactive in the other large screens. Rule as the data show it, unless noted: active = inhibition above about 30%; inactive = the rest.

COc1ccc(CNC(=O)c2csc(Cc3ccc(Cl)cc3)n2)cc1	none (no result: Smad3 inh, TNAP act DEA, DAT uptake mod, Cav32 inh)
CCOC(=O)CSC1=C(C#N)C(c2ccco2)C(C(=O)Nc2cccc(C(F)(F)F)c2)=C(C)N1 (stereo not given)	PostGolgi ctrl 97
O=C(CSc1ncn[nH]1)Nc1nc(-c2ccccc2)ns1	none
Cc1ccc(C2(c3ccc(C)cc3)CC2C(=O)Nc2ccc([N+](=O)[O-])cc2O)cc1 (stereo not given)	PostGolgi ctrl 91, PostGolgi yeast 101 (no result: Smad3 inh, TNAP act DEA)
COC(=O)CNC(c1ccccc1)c1cc(C)ccc1NC(=O)CNC(=O)OCc1ccccc1 (stereo not given)	Cav32 inh -7.2 (no result: Smad3 inh, TNAP act DEA)
Cc1ccc(-c2nnc3n2N=C(c2ccccc2Br)CS3)cc1	Cav32 inh -4.02
Cc1cc(C(=O)CN2C(=O)NC3(CCCCC3)C2=O)c(C)n1Cc1ccc2c(c1)OCO2	none
COc1cc(C(C(=O)NC2CCCCC2)N(Cc2cccs2)C(=O)Cc2c[nH]c3ccccc23)cc(OC)c1OC (stereo not given)	Cav32 inh -6.46 (no result: Smad3 inh, TNAP act DEA)
c1ccc(-c2cc3c(ccc4nonc43)nn2)cc1	none
CCOc1ccc(C(C)=O)cc1COC(=O)C1=COCCO1	none
COc1cccc(OCc2nnc(SCC(=O)NCc3ccco3)n2CCc2ccccc2)c1	Cav32 inh -7.6
O=C1CC(c2ccccc2)CC(O)=C1C=NCCN1CCNCC1 (stereo not given)	none
CCC(C)(C(=O)NC1CCCC1)N(Cc1ccco1)C(=O)c1ccc2c(c1)OCO2 (stereo not given)	Cav32 inh -3.6
O=C(C1CCC(CNS(=O)(=O)c2cccc3nsnc23)CC1)N1CC=C(c2ccccc2)CC1 (stereo not given)	Cav32 inh -7.9 (no result: TNAP act DEA)
COc1ccc(/C=N/NC2=NCCCCC2)cc1	none (no result: Smad3 inh, TNAP act DEA)
COc1ccc(S(=O)(=O)NCCSCc2ccccc2C)cc1Br	PostGolgi ctrl 36, Cav32 inh -4.9 (no result: Smad3 inh, TNAP act DEA)
COc1ccc(C(c2nnnn2CC2CCCO2)N2CCN(c3cccc(C)c3C)CC2)cc1 (stereo not given)	Cav32 inh -3.7
CCCOC(=O)c1ccc(Oc2c(-c3ccc(O)cc3O)n[nH]c2C)cc1	PostGolgi ctrl 38
COc1ccc(Cl)cc1C(=O)Nc1ccccc1N1CCN(C(=O)C(C)C)CC1	PostGolgi ctrl 53.7, Cav32 inh -4.22
COc1cc(OC)cc(C(=O)N2CCN=C2SCc2cccnc2)c1	DAT uptake mod 1.58
COC(=O)c1cc2ccsc2n1Cc1nc(-c2ccc(OC)cc2)oc1C	none
CC(C)(C)C(=O)C(Oc1cccc2nonc12)n1cncn1 (stereo not given)	PostGolgi yeast 46.4
CCOC(=O)c1nn(-c2ccccc2F)c(-c2ccccc2)c1C(=O)c1ccccc1	PostGolgi ctrl 32, Cav32 inh -4.4 (no result: Smad3 inh, TNAP act DEA)
O=C(CSc1ncccn1)NCc1ccccc1Cl	none (no result: Smad3 inh)
COc1cc(CCC(=O)OCC(=O)Nc2nc(C)c(Cl)cc2Cl)cc(OC)c1OC	none (no result: Smad3 inh, TNAP act DEA)
Cc1cccc(N2CCN(C(=O)c3cn(C)c(=O)c4c3c3ccccc3n4C)CC2)c1C	PostGolgi ctrl 60 (no result: DAT uptake mod, Cav32 inh)
C=CCn1c(SCc2ccc(C(=O)Nc3ccccc3)cc2)nnc1-c1ccccc1	none (no result: Smad3 inh, TNAP act DEA)
Cc1onc(-c2ccccc2)c1C(=O)Nc1ccc2c(C)cc(=O)oc2c1	none
COc1cc(OC)c2c(c1C(CCN1CCOCC1)c1ccc(N(C)C)cc1)OC(=O)CC2c1ccc(N(C)C)cc1 (stereo not given)	none (no result: PostGolgi ctrl, Smad3 inh, TNAP act DEA, PostGolgi yeast)
CC1CCCCN1CCNc1nc(=S)[nH]c2ccccc12 (stereo not given)	none
CCCCN(CCCC)S(=O)(=O)c1ccc(C(=O)Nc2nnc(COC)o2)cc1	none
O=C1OC2(CCCCC2)OC(=O)C1=CNc1nc2ccccc2s1	none (no result: TNAP act DEA)
CC(C)Oc1cc2oc(=O)c3c(c2cc1Cl)CCC3	none
O=C(CSc1nnc(Cc2cccs2)n1-c1ccc(Cl)cc1)NCc1ccc2c(c1)OCO2	Cav32 inh -8.5 (no result: TNAP act DEA)
O=C(NNc1ccc(C2CCCCC2)cc1)C(O)(c1ccccc1)c1cccs1 (stereo not given)	PostGolgi ctrl 46 (no result: Smad3 inh, TNAP act DEA)
Cc1cc(Br)ccc1NC(=O)CCN1C(=O)c2ccncc2C1=O	PostGolgi ctrl 33
COc1ccc(OC)c(-n2c(-c3ccc(C)cc3)n[nH]c2=S)c1	none (no result: TNAP act DEA)
COc1cccc(C2CC(c3cccs3)=NN2C(=O)CSc2nc3c(cnn3-c3ccc(F)cc3)c(=O)[nH]2)c1OC (stereo not given)	DAT uptake mod 3 (no result: PostGolgi ctrl, Smad3 inh, TNAP act DEA, PostGolgi yeast)

High-throughput results from PubChem.
